Sampled rows, rich in hits. Any-hit rate of the full collection: about 1.2%.
RGS4-Gao reg = modulators of RGS4 binding to Galphao, primary screen, biochemical, multiplexed bead flow cytometry; Guanine nucleotide-binding protein G(o) subunit alpha (Homo sapiens), P09471; actives lie on both sides; binding response (% of control), % at 10 µM; 220,000 compounds, 0.33% hits; AID 1415, 2008; in the data active = binding response below about 49% or above about 150%; inactive = in between;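 also: fluorescent Galphao activated with aluminum fluoride binding bead-coupled RGS4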
Target sequence (P09471 whole entry, looked up): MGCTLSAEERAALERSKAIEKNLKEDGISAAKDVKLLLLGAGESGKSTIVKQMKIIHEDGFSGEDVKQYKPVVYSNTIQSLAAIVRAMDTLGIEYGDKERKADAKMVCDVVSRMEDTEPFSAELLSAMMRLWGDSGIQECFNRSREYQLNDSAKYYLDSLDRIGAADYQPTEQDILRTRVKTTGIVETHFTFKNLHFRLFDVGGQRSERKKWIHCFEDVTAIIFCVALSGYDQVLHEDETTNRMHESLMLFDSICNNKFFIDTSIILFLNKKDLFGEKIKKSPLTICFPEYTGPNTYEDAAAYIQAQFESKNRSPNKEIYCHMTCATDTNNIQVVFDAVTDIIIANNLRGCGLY
RGS7-Gao reg = RGS7-Galphao binding modulators, primary screen, biochemical, multiplexed bead flow cytometry; 220,000 compounds, 0.35% hits; Guanine nucleotide-binding protein G(o) subunit alpha (Homo sapiens), P09471; actives lie on both sides; binding response (% of control), % at 10 µM; in the data active = binding response below about 49% or above about 150%; inconclusive = no clear call, values can overlap the other calls; inactive = in between;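 also: fluorescent Galphao held in activated GDP-AlF4 state binding bead-coupled RGS7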
RGS16-Gao = modulators of RGS16 binding to Galphao, primary screen, biochemical, human proteins, multiplexed bead flow cytometry; 220,000 compounds, 0.38% hits; binding response (% of control), % at 10 µM; bead-based flow cytometry RGS16-Galphao binding, fluorescence; actives lie on both sides; AID 1441, 2008;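 also: Galphao activated by GDP with aluminum fluoride before binding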
Target sequence (O15492 whole entry, looked up): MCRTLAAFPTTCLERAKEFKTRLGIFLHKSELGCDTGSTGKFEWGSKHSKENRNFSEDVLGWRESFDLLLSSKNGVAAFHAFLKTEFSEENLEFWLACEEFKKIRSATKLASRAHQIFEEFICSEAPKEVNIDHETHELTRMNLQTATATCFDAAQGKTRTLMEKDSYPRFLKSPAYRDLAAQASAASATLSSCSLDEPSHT
Target sequence (P09471 whole entry, looked up): as the sequence (P09471 whole entry, looked up) above
RGS8-Gao = RGS8-Galphao binding modulators, primary screen, biochemical, multiplexed bead flow cytometry; Guanine nucleotide-binding protein G(o) subunit alpha (Homo sapiens), P09471; actives lie on both sides; response (percent of control binding), % at 10 µM; 220,000 compounds, 0.34% hits; AID 1423, 2008; in the data active = response below about 60% or above about 140%; inactive = in between;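 also: Galphao activated as the GDP aluminium fluoride complex binding bead-coupled RGS8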
Avidin fluor = green autofluorescence of compounds with avidin beads – biophysical, 488/530 nm, flow cytometry, artefact control, profiling panel. compound fluorescence 488/530 nm; hits give high values. fluorescence (KMESF) at 10 µM. 220,000 compounds, 0.38% hits. AID 1775, 2009; in the data active = fluorescence above about 47
GSH bead fluor = compound fluorescence on glutathione beads, profiling panel, artefact control, biophysical, 488/530 nm, flow cytometry; AID 1776, 2009; GSH beads flow cytometry, compound fluorescence 488/530 nm; hits give high values; 190,000 compounds, 0.25% hits; fluorescence (KMESF) at 10 µM; in the data active = fluorescence above about 89;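 also: glutathione beads carrying GST-tagged Bcl family fusion proteins plus one bare bead set; values are compound well signal with DMSO vehicle wells as background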
RGS-Gao = modulators of RGS–Galpha-o binding, primary screen, biochemical, multiplexed beads, flow cytometry, RGS4/7/8/16/19. RGS4–Galpha-o binding response, % at 10 µM. shares compounds with RGS16-Gao. 1,600 compounds, 99% hits. multiplexed bead flow cytometry;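 also: fluorescently labeled Galpha-o bound to GDP with aluminium fluoride binding biotinylated RGS beads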
Avidin counter = disruption of biotin probe capture by avidin, counter-screen for RGS protein interaction modulators, biochemical, flow cytometry, bead-based. AID 1783, 2009. inhibition, % at 10 µM. 1,700 tested, under 10 active. streptavidin beads, fluorescein-biotin binding. shares compounds with RGS16-Gao;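 active = inhibition above 50%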;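 also: median green fluorescence of gated singlet beads compared with DMSO control wells; 0% = DMSO wells and 100% = complete loss of bead fluorescence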
RGS8-Gao confirm = RGS8-Galphao binding modulators, confirmation, biochemical, multiplexed bead flow cytometry, single concentration. shares compounds with RGS16-Gao. binding response (% of control), % at 10 µM. 1,700 compounds, 3% hits. bead-based flow cytometry RGS8-Galphao binding, fluorescence; actives lie on both sides; in the data active = binding response below about 72% or above about 130%; inactive = in between;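 also: Galphao activated as GDP AlF4 complex before binding bead RGS8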
RGS7-Gao single = RGS7-Galphao binding modulators, confirmation, biochemical, multiplexed bead flow cytometry, single concentration | bead-based flow cytometry RGS7-Galphao binding; actives lie on both sides | 1,700 compounds, 7.8% hits | response (percent of control binding), % at 10 µM | shares compounds with RGS16-Gao; in the data active = response below about 75% or above about 130%; inactive = in between;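 also: fluorescent Galphao activated with GDP and aluminum fluoride binding bead-coupled RGS7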
RGS16-Gao single = modulators of RGS16-Galphao protein binding, confirmation, biochemical, single concentration, multiplexed bead flow cytometry; bead-based flow cytometry; actives lie on both sides; shares compounds with RGS16-Gao; 1,700 compounds, 4% hits; response (% of control binding), % at 10 µM; AID 1838, 2009; in the data active = response below about 74% or above about 130%; inactive = in between;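 also: Galphao activated as the GDP aluminium fluoride complex binding bead-coupled RGS16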
RGS4-Gao single = modulators of RGS4-Galphao protein binding, confirmation, biochemical, single concentration, multiplexed bead flow cytometry | shares compounds with RGS16-Gao | actives lie on both sides | binding response (% of control), % at 10 µM | 1,700 compounds, 4% hits; in the data active = binding response below about 74% or above about 130%; inactive = in between
RGS19-Gao single = regulators of RGS19-Galphao binding, confirmation, biochemical, single point, multiplexed bead flow cytometry; shares compounds with RGS16-Gao; bead-based flow cytometry RGS19-Galphao binding; actives lie on both sides; response (percent of control binding), % at 10 µM; 1,700 compounds, 5% hits; in the data active = response below about 50% or above about 160%; inactive = in between;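 also: 100% = no compound control and 0% = blank background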
Numbers without * were called inactive; i = inactive; ? = inconclusive; . = no result given; [ ] = dose if it differs, or a comment. Unless noted, no rule for the calls is given here.

SMILES	RGS4-Gao reg	RGS7-Gao reg	RGS16-Gao	RGS8-Gao	Avidin fluor	GSH bead fluor	RGS-Gao	Avidin counter	RGS8-Gao confirm	RGS7-Gao single	RGS16-Gao single	RGS4-Gao single	RGS19-Gao single
CN1C(=O)/C(=C/c2ccccc2OCc2cccc(F)c2)N(C)C1=S	.	.	.	.	.	36	.	1.7	100.0	99.3	101.0	99.2	96.8
O=C(O)C1CCC(=O)N1C(=O)OCc1ccccc1 (stereo unspecified)	97.6	?	94.3	97.2	5	.	.	.	.	.	.	.	.
COc1cc(-c2cc(C(=O)NN3CCN(C)CC3)c3ccccc3n2)cc(OC)c1OC	110.5	108.8	281.8*[activator]	133.2	14	5	110.5*	0.4	101.4	103.8	102.2	102.1	103.3
CCOC(=O)N1CCC(NC(=O)c2cccnc2SC)CC1	.	.	.	.	.	17	.	1.1	100.7	99.7	103.5	102.2	110.6
CCC(C)(C)c1nnc(NC(=O)c2cccc([N+](=O)[O-])c2)s1	88.8	89.2	20.3*	74.9	2	12	88.8*	1.8	103.2	105.4	108.7	106.9	92.0
CCOC(=O)/C(C#N)=C/Nc1ccsc1C(=O)OC	85.1	?	87.9	92.4	3	.	.	.	.	.	.	.	.
COc1ccc(/C=C(/C(=O)c2ccc(Cl)cc2Cl)n2cncn2)cc1	99.6	103.7	101.4	100.7	22	24	.	.	.	.	.	.	.
COc1ccc(CCNC(=O)CN(C)S(=O)(=O)c2ccc(Br)s2)cc1OC	103.2	99.9	241.1*[activator]	123.9	6	25	103.2*	-0.1	97.9	103.4	102.6	102.6	112.2
COc1ccc(CNC(=O)CCC(=O)Nc2nnc(CC(C)C)s2)cc1	103.0	?	105.1	103.2	4	.	.	.	.	.	.	.	.
O=C(N/N=C/c1ccc(N2CCOCC2)o1)c1cccc([N+](=O)[O-])c1	87.0	86.6	17.9*	63.4	2	10	87.0*	0.2	96.9	91.9	96.6	95.8	68.6
O=C1C2CCCN2C(c2ccc(Br)cc2)N1c1ccc(F)cc1 (stereo unspecified)	101.3	96.2	105.6	105.5	7	26	.	.	.	.	.	.	.
Cn1c(=O)c2c(=O)cc(N)[nH]c2n(C)c1=O	97.2	?	99.8	77.3	7	.	.	0.3	100.4	102.8	100.6	102.4	99.4
COc1cc(C2C=C(c3cccs3)Nc3ncnn32)cc(OC)c1OC (stereo unspecified)	95.4	96.0	97.6	94.0	10	26	.	.	.	.	.	.	.
Cc1ccnc(NS(=O)(=O)c2ccc(N3C(=O)Nc4ccccc4N3O)cc2)c1	104.7	100.9	104.3	102.1	9	12	.	.	.	.	.	.	.
CCCC(C)NCC(=O)Nc1ccccc1-c1ccccc1 (stereo unspecified)	105.3	109.7	140.1	111.2	6	13	.	.	.	.	.	.	.
CC(=O)C1=C(O)C(=O)N(Cc2ccccc2)C1c1cccs1 (stereo unspecified)	119.3	202.2*[activator]	105.8	101.4	171*	68	119.3*	-1.2	99.2	93.8	98.5	99.1	100.0
CC(=O)Nc1ccc(S(=O)(=O)N(C)CC(=O)OCC(=O)Nc2cccnc2Cl)cc1	102.6	103.4	105.4	103.2	14	4	.	.	.	.	.	.	.
CCOC(=O)CN1C(c2ccc(O)cc2)Nc2ccc(Br)cc2C1c1ccccc1 (stereo unspecified)	84.6	95.5	14.4*	61.6	2	5	84.6*	0.3	100.8	94.8	96.0	96.8	128.9
O=C(CO/N=C/c1ccccc1O)N1CCc2ccccc21	113.8	114.8	190.8*[activator]	121.9	16	5	113.8*	-0.6	98.8	94.7	95.5	97.9	102.5
COc1ccc(-c2[nH]ncc2CN(C)CCN2CCOCC2)cc1F	-6.3*	-15.3*	-4.7*	6.9*	-2	15	.	-1.7	91.3	80.8	86.7	87.4	84.0
Clc1ccc(C2=CSC3=NCCN23)cc1Cl	-19.2*	-0.4*	-13.5*	17.6*	0	11	.	-0.1	102.2	90.7	100.1	97.5	104.5
CCn1c(/C=C/N(C(C)=O)c2ccccc2)[n+](CC)c2ccc(Cl)cc21	105.7	98.9	104.9	101.5	7	10	.	.	.	.	.	.	.
CN1C(=O)CSc2ccc(NC(=O)N3CCC(N4CCCCC4)CC3)cc21	109.4	109.9	278.5*[activator]	127.4	4	59	109.4*	-4.7	97.6	64.4*	77.1	76.7	64.9
CCOC(=O)c1c(NC(=O)CCNCc2ccco2)sc2c1CCC2	110.6	?	109.8	108.3	5	.	.	.	.	.	.	.	.
C[n+]1cccc(C(=O)NCC2CCCO2)c1 (stereo unspecified)	117.2	111.5	308.0*[activator]	147.2*[activator]	6	12	117.2*	0.1	99.4	101.3	100.4	100.9	98.2
Cc1ccc(-n2c(SCC(=O)NCCN3C(=O)CSC3=O)nnc2-c2ccccc2)cc1	89.8	87.0	18.4*	77.8	8	5	89.8*	0.4	100.0	103.4	99.9	101.8	94.1

Screening data deposited in PubChem BioAssay by NMMLSC.
